Measurements: ChEMBL document CHEMBL1961873, “Compounds: GSK PKIS; Assays: Nanosyn kinase panel” (2012)

What was measured:
[1] = target: Serine/threonine-protein kinase MARK2 (Homo sapiens) (UniProt Q7KZI7); conditions: at 1 µM
[2] = target: PAS domain-containing serine/threonine-protein kinase (Homo sapiens) (UniProt Q96RG2); conditions: at 0.1 µM
[3] = target: PAS domain-containing serine/threonine-protein kinase (Homo sapiens) (UniProt Q96RG2); conditions: at 1 µM
[4] = target: Phosphorylase b kinase gamma catalytic chain, skeletal muscle/heart isoform (Homo sapiens) (UniProt Q16816); conditions: at 0.1 µM
[5] = target: Phosphorylase b kinase gamma catalytic chain, skeletal muscle/heart isoform (Homo sapiens) (UniProt Q16816); conditions: at 1 µM
[6] = target: T1, Phosphorylase b kinase gamma catalytic chain, liver/testis isoform (Homo sapiens) (UniProt P15735); conditions: at 0.1 µM
T1 sequence (whole entry): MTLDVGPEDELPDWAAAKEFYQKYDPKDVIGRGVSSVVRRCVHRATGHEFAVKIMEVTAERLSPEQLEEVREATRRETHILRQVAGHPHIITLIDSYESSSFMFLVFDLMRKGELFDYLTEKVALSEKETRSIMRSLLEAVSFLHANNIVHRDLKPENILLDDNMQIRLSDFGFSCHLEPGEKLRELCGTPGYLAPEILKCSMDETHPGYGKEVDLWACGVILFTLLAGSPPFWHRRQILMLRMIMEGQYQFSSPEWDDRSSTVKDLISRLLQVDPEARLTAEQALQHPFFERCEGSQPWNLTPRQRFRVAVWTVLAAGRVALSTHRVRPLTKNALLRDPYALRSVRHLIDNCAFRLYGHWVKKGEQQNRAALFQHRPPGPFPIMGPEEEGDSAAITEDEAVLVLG

[7] = target: T1, Phosphorylase b kinase gamma catalytic chain, liver/testis isoform (Homo sapiens); conditions: at 1 µM
[8] = target: Serine/threonine-protein kinase pim-1 (Homo sapiens) (UniProt P11309); conditions: at 0.1 µM
[9] = target: Serine/threonine-protein kinase pim-1 (Homo sapiens) (UniProt P11309); conditions: at 1 µM
[10] = target: Serine/threonine-protein kinase pim-2 (Homo sapiens) (UniProt Q9P1W9); conditions: at 0.1 µM;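 note: reported value is the mean percent inhibition of PIM2, measured in the GSK PKIS kinase inhibitor set screen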
Serine/threonine-protein kinase pim-2 (Homo sapiens), sequence (Q9P1W9 whole entry, looked up): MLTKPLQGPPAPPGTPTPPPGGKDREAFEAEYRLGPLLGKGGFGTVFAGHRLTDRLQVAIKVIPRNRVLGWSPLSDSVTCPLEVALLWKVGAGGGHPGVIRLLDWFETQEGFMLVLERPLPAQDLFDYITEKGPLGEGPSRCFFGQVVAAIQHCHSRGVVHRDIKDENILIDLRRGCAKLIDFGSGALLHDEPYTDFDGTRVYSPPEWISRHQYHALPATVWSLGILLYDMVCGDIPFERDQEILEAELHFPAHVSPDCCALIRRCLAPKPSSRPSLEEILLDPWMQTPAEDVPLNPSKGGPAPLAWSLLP

Phosphorylase b kinase gamma catalytic chain, skeletal muscle/heart isoform (Homo sapiens), sequence (Q16816 whole entry, looked up, canonical isoform): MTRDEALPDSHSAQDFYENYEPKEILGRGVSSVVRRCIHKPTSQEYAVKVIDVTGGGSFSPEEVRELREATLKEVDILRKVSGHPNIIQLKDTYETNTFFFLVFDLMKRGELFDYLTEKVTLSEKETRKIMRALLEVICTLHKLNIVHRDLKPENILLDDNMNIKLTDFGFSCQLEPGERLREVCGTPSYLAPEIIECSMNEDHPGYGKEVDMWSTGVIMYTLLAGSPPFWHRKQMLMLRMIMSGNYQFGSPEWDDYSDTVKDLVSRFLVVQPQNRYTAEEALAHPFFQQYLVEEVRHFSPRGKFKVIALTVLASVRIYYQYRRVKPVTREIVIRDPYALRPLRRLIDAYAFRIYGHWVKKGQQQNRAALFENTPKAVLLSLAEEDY
Serine/threonine-protein kinase MARK2 (Homo sapiens), sequence (Q7KZI7 whole entry, the tested form may be a part): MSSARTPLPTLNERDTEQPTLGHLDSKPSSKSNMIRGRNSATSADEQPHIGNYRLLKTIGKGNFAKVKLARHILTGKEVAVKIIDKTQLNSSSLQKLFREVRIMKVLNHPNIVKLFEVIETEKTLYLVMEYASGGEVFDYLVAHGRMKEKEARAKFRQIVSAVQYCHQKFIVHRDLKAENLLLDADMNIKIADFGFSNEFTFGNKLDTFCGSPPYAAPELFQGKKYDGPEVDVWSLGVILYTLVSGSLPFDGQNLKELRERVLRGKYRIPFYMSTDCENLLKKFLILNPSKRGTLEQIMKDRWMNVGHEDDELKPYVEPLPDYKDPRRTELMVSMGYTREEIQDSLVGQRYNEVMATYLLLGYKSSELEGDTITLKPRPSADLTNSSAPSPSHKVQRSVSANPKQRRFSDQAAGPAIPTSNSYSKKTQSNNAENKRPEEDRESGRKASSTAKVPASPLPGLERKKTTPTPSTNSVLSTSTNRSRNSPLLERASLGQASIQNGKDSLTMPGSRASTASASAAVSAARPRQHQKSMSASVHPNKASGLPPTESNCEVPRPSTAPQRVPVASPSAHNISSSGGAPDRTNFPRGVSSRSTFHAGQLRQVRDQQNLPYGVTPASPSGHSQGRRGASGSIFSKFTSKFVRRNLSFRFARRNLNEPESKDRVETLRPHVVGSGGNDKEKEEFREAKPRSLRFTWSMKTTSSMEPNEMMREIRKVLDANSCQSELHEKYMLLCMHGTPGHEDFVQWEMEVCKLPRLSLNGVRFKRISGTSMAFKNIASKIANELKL
PAS domain-containing serine/threonine-protein kinase (Homo sapiens), sequence (Q96RG2 whole entry, the tested form may be a part, canonical isoform): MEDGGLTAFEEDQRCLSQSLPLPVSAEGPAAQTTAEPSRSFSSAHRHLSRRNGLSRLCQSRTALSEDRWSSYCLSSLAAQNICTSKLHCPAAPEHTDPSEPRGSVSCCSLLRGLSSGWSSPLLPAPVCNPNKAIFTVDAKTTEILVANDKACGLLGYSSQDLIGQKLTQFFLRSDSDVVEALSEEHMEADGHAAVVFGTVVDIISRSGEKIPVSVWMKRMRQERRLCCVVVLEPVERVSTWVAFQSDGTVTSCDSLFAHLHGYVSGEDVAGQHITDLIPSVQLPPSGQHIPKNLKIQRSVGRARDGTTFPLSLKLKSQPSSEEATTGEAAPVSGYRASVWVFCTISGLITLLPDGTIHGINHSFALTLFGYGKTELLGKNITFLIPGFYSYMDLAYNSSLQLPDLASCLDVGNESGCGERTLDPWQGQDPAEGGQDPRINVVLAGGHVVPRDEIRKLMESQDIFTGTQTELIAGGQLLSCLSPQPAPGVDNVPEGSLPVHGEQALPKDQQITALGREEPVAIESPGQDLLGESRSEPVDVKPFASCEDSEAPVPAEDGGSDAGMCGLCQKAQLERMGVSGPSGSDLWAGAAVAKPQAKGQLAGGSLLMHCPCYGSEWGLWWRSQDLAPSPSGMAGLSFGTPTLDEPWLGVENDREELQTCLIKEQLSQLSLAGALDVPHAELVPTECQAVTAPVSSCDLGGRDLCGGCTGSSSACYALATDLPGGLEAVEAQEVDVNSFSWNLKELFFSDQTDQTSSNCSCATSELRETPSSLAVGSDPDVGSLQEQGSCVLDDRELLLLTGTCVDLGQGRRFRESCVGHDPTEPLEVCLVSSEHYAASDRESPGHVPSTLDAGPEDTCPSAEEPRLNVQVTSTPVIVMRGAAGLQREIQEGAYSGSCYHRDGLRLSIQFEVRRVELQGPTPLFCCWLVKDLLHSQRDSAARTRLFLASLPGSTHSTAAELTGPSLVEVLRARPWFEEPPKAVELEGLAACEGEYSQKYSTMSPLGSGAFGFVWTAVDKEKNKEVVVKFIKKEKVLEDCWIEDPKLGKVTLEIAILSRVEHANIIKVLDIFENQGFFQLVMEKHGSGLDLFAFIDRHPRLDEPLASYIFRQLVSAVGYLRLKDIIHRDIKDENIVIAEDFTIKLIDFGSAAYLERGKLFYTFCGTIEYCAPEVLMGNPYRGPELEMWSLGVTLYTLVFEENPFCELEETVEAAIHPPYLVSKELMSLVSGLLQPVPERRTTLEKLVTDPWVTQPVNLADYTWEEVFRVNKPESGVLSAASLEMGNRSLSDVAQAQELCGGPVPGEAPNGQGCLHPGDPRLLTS
Serine/threonine-protein kinase pim-1 (Homo sapiens), sequence (P11309 whole entry, looked up): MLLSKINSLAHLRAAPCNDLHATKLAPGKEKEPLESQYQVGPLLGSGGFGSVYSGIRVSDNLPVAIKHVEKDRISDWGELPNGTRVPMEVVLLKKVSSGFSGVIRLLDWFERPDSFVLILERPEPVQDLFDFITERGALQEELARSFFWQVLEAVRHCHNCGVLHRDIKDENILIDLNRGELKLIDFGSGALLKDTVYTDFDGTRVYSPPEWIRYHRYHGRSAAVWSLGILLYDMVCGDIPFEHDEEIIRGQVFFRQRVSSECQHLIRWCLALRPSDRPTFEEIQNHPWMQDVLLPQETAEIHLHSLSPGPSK

SMILES | inhibition [1] [%] | inhibition [2] [%] | inhibition [3] [%] | inhibition [4] [%] | inhibition [5] [%] | inhibition [6] [%] | inhibition [7] [%] | inhibition [8] [%] | inhibition [9] [%] | inhibition [10] [%]
CN1CCC(C(=O)Nc2n[nH]c3nnc(-c4ccccc4)cc23)CC1 | 0.72 | 0.17 | 0.71 | 5.33 | 11.3 | 6.18 | 9.48 | 1.63 | 3.41 | 0.6
COc1cc2ncn(-c3cc(OCc4ccccc4C(F)(F)F)c(C(N)=O)s3)c2cc1OC | 12.2 | -0.15 | 0.3 | 6.17 | 8.75 | 5.36 | 6.56 | -0.79 | 2.8 | -3.6
CC(C)=Cc1cccc2c1/C(=N/Nc1ccc(S(N)(=O)=O)cc1)C(=O)N2 | 14.2 | 0.93 | 1.77 | 0.64 | 26.6 | 1.74 | 8.45 | 1.05 | 1.77 | 0.72
CCN1CCC(CC(=O)Nc2n[nH]c3nc(-c4cccs4)c(Br)cc23)CC1 | 0.15 | -0.58 | -1.17 | 2.37 | 5.36 | -4.86 | -3.7 | 0.1 | 3.88 | 0.19
NS(=O)(=O)c1cccc(-c2ccc3c(NC(=O)C4CC4)n[nH]c3c2)c1 | 4.42 | -1.09 | -1.37 | 2.99 | 2.11 | -4.36 | -2.76 | -0.14 | 1.01 | 0.46
CS(=O)(=O)Nc1ccc(N/C=C2\C(=O)Nc3ccccc32)cc1 | 15.6 | 0.59 | 0.59 | 4.32 | 31.5 | -3.81 | 5.2 | 0.18 | 0.04 | -0.01
NS(=O)(=O)c1ccc(N/N=C2\C(=O)Nc3ccc(C(=O)NCCc4c[nH]cn4)cc32)cc1 | 40.4 | 0.48 | -3.06 | 14.2 | 58.7 | 8.35 | 24 | 10.5 | 51.7 | 3.79
COC(=O)Nc1nc2cc(Oc3cccc(NC(=O)Nc4cc(C(F)(F)F)ccc4F)c3)ccc2[nH]1 | 0.86 | 0.12 | 0.57 | 2.73 | 2.22 | -0.89 | -1.83 | -0.25 | 0.39 | -0.3
Cc1nn(C)c2cc(N(C)c3ccnc(Nc4cccc(S(N)(=O)=O)c4)n3)ccc12 | 1.25 | -0.56 | -0.33 | 3.53 | 8.04 | 2.44 | 2.5 | 1.18 | 0.82 | 0.22
Cc1nnc(-c2ccc(C)c(-c3ccc(C(=O)Nc4cccc(C#N)c4)cc3)c2)o1 | 0.87 | 0.45 | 4.14 | 2.07 | 6.42 | 2.78 | 4.43 | -0.05 | 0.66 | 0.29
Nc1ncnc2occ(-c3ccc(NC(=O)Nc4cc(C(F)(F)F)cc(C(F)(F)F)c4)cc3)c12 | 0.58 | 0.36 | -1.29 | 1.04 | 2.55 | 1.7 | -1.63 | 0.69 | 0.66 | 0.17
CS(=O)(=O)CCNCc1nc(-c2ccc3ncnc(Nc4ccc(F)c(Cl)c4)c3c2)cs1 | 0.61 | 1 | 0.68 | 1.09 | 4.69 | 3.04 | 3.64 | 1.43 | 9.19 | -0.24
Fc1cccc(COc2ccc(Nc3ncnc4sc(-c5cccs5)cc34)cc2Cl)c1 | 4.63 | 0.96 | -0.11 | 2.66 | 6.77 | -1.25 | -2.01 | 0.38 | 1.29 | 0.52
Nc1nc(-c2ccccn2)c(-c2ccc3ncccc3n2)s1 | 1.77 | -0.2 | -0.49 | 0.58 | 4.27 | 4.79 | 5.31 | 0.81 | 2.21 | -0.67
Cn1cc(C=C2C(=O)Nc3cccnc32)c2ccccc21 | 5.73 | -0.07 | -2.27 | 4.46 | 20.8 | 2.23 | 2.8 | 1.3 | 10.4 | 0.38
COc1cc(C=NNc2ncnc3c2cnn3-c2ccccc2)ccc1O | 6.47 | 0.58 | -3.11 | 2.48 | 11.3 | 3.34 | 2 | 1.39 | 1.57 | -0.02
CCc1cccc(NC(=O)Nc2ccc(Oc3ccc4nc(NC(=O)OC)[nH]c4c3)cc2)c1 | -0.89 | 1.41 | 1.44 | -0.84 | 2.94 | 3.07 | 3.57 | 1.27 | 0.49 | -0.87
